ERa SRC1 inh = ER-alpha (human) coactivator binding inhibition. P03372. TR-FRET ER-alpha LBD / SRC-1 peptide, estradiol-bound. inhibition, % at 25.6 µM. actives 1.7% (n = 86,000); in the data active = inhibition above about 50%;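 note: 0% = receptor plus peptide control and 100% = peptide only without receptor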
ERb SRC1 inh = ER-beta (human) coactivator binding inhibition. Q92731. TR-FRET ER-beta LBD / SRC1-Cy5 peptide binding; receptor agonist-loaded with 1 µM estradiol. inhibition, % at 25.6 µM. actives 1.3% (n = 86,000);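 active = compounds whose percent inhibition of the receptor-coactivator binding signal exceeds about 50% in the single-dose screen, limit read from the data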;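 note: 0% = receptor plus peptide wells without compound and 100% = peptide-only wells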
HUVEC tox IL1B = toxic to HUVEC cells under IL-1B stimulation. HUVEC cell count loss, Hoechst imaging, IL-1B stimulated. cell count reduction, % at 2 µM. actives 0.41% (n = 94,000);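 active = cell count reduction more than 3 SD above the screen-wide mean, cut at about 70% in these data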;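 note: normalized per plate to untreated control cells as the no-loss baseline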
ERa coact pot = enhances coactivator binding to human estrogen receptor alpha; P03372; TR-FRET ERalpha-LBD/SRC-Cy5 coactivator binding, 2 h; 100 = basal binding, no effect; coactivator binding (% of control), % at 25.6 µM; actives 1.3% (n = 86,000); AID 639; in the data active = activity above about 200%;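 note: binding measured in presence of low estradiol as agonist stimulus; 0% = peptide alone without receptor and 100% = receptor with peptide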
NFkB transloc pot = enhances IL-1B driven NFkB nuclear translocation; HUVEC IL-1B NFkB p65 nuclear translocation imaging; activation, % at 2 µM; AID 819; actives 0.3% (n = 94,000);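 active = activation above 40%, about the mean plus 3 SD, also judged a hit on visual image review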;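 note: percent activation is computed from the nuclear over cytoplasmic p65 intensity ratio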
IL1B NFkB inh = blocks IL-1B driven NFkB nuclear translocation in HUVEC cells; inhibition, % at 2 µM; HUVEC IL-1B NFkB p65 nuclear translocation imaging; AID 796; actives 0.43% (n = 94,000);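 active = inhibition above about 30% together with a positive call from visual inspection of the well image, limit read from the data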;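 note: nuclear over cytoplasmic p65 intensity ratio measured by imaging; 0% = IL-1B stimulated DMSO wells and 100% = unstimulated DMSO wells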
* marks the source's active call; other numbers are inactive results; . = no result shown; [ ] = another dose, or the depositor's remark. Rows were chosen to be rich in hits. Some 3.6% of all compounds tested hit in one or more screens of this group.

SMILES	ERa SRC1 inh	ERb SRC1 inh	HUVEC tox IL1B	ERa coact pot	NFkB transloc pot	IL1B NFkB inh
CC1CCc2c(sc(NC(=O)c3ccc(Cn4cc([N+](=O)[O-])cn4)o3)c2C#N)C1 (stereo unspecified)	61*	64*	-8	70	-13	13
COc1ccccc1-c1nnc2n1N=C(c1ccc(O)c(O)c1)CS2	60*[fluorescence artefact?]	75*[fluorescence artefact?]	-60	50	-9	9
N=c1n(CCN2CCOCC2)c2ccccc2n1Cc1ccccc1Br	6	-2	-2	96	2	-2
CSc1nc(N2CCN(CCO)CC2)c2sc3nc(-c4ccco4)c4c(c3c2n1)CCC4	57*	24	.	65	.	.
CN1CC2=Cc3ccccc3OC23Oc2ccccc2C=C3C1	-1	0	-61	119	-6	6
O=C(CSc1nc2c(sc3ccccc32)c(=O)n1Cc1ccccc1)NCC1CCCO1 (stereo unspecified)	11	5	-27	128	12	-12
C=CCSc1nc2sc(C)c(C)c2c(=O)n1CC=C	6	-2	-6	88	18	-18
CSc1ncc2c(n1)-c1cc(C)ccc1SC2	97*	38	0	39	-4	4
COC(=O)c1ccc(S(=O)(=O)N2C3CCC2CC(NC(=O)NC2CCCCC2)C3)cc1 (stereo unspecified)	15	58*[fluorescence artefact?]	6	83	17	-17
COc1ccc(-c2nnn(CC(=O)N(Cc3ccccc3Cl)C(C(=O)NCC3CCCO3)c3ccco3)n2)cc1OC (stereo unspecified)	.	.	-21	.	-4	4
Cc1cc(NC(=O)Cn2c(C)nc3ccccc3c2=O)ccc1Br	19	9	14	265*	8	-8
CCCSc1nc2c(cnn2-c2ccc(F)cc2)c(=O)[nH]1	.	.	29	.	-9	9
CN(C)S(=O)(=O)c1ccc(-c2csnn2)s1	17	16	1	91	25	-25
OC(CN1CCN(c2ccccc2)CC1)Cn1c2ccccc2c2ccccc21 (stereo unspecified)	-1	0	-21	270*[fluorescence artefact?]	19	-19
Cn1nc(C(F)(F)F)c(/C=N/OC(=O)c2ccccc2Cl)c1SCc1ccccc1Cl	.	.	1	.	-7	7
Cc1ccc(OCc2ccoc2C(=O)O)cc1C	62*	66*	4	32	-1	1
CCCCCN(C(=O)COC(=O)c1ccc(Br)o1)c1c(N)n(CCCC)c(=O)[nH]c1=O	.	.	-8	.	29	-29
CCn1c(=O)c2cc(C(=O)NCc3cccs3)sc2c2ccccc21	18	11	.	190	.	.
COc1ccc(S(=O)(=O)NNC(=O)c2csc(-n3nc(C)cc3C(F)(F)F)n2)cc1OC	1	-7	-5	87	52*	-52
COc1ccccc1-c1cc(C(=O)NC(C)C)no1	0	1	1	100	13	-13
COC(=O)C1=C(C)NC(C)=C(C(=O)OC)C1c1cc2cc(C)ccc2[nH]c1=O	1	4	-4	114	14	-14
Cc1nn(C)c(C)c1S(=O)(=O)N1CCC(C(=O)NCC2COc3ccccc3O2)CC1 (stereo unspecified)	-4	-3	-6	115	42*	-42
Cc1ccc(-n2[nH]c(C)c(/C=N/n3c(C)nc4ccccc4c3=O)c2=O)cc1	-1	85*	14	111	0	0
CCOC(=O)CCC(NC(=O)c1ccc(NCN2C(=O)CCC2=O)cc1)C(=O)OCC (stereo unspecified)	29	54*	-18	61	13	-12
Cc1ccc2[nH]c(=O)c(CN(Cc3nnnn3C3CCCC3)C3CCCCC3)cc2c1	-4	2	-71	105	12	-12
SMILES	ERa SRC1 inh	ERb SRC1 inh	HUVEC tox IL1B	ERa coact pot	NFkB transloc pot	IL1B NFkB inh
CC(NC(=O)c1ccccc1Cl)C(=O)O (stereo unspecified)	3	2	5	115	67*	-67
Cc1ccc(S(=O)(=O)c2cc3c(=O)n4cccc(C)c4nc3n(CC3CCCO3)c2=N)cc1 (stereo unspecified)	-30	3	.	290*	.	.
Cc1cc(NC(=O)CSc2nc3c(c(=O)n2-c2ccc(Br)cc2)SCC3)no1	60*[fluorescence artefact?]	29	-19	126	6	-6
O=C1C2CC=CCC2C(=O)N1c1n[nH]c(-c2ccccc2)n1 (stereo unspecified)	4	50	-10	87	-3	3
CN(C)C(=O)c1ccccc1-c1ccccc1	-2	-6	-5	241*	7	-7
O=C(OCc1cc(=O)n2c(n1)sc1ccccc12)c1ccc2c(=O)n3c(nc2c1)CCC3	79*[fluorescence artefact?]	49	.	29	.	.
O=C(COC(=O)c1cn(-c2ccccc2)nc1-c1cccs1)NC1CC1	7	10	-11	202*	26	-26
